# Assay results taken from PubChem BioAssay AID1259415 (National Center for Advancing Translational Sciences (NCATS), 2018).
# The campaign covered roughly 410,000 compounds. About 18,000 (4.4%) were called active. Inconclusive results (about 7%) are left out. Only a selection was taken, and actives are over-represented in it overall. A number with no mark means an inactive call. Rule as the data show it: active = activity change below about -60%; inconclusive = no clear call, values can overlap the other calls; inactive = above about -39%.
# Test: qHTS Assay for inhibitors of the human cytomegalovirus (HCMV)
# Details: HFF cells, HCMV-luciferase reporter, 72 h; at 57.5 µM; hits give low values
# Method in brief: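 Two-dose cell screen: HFF monolayers treated with compounds and infected with luciferase-expressing HCMV at 1 PFU/cell, 72 h at 37C, then lysed for luciferase measurement.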
# % is scaled to controls: 0 for no effect and ±100 for the full control effect.
row,Structure (SMILES),"activity change, negative = inhibition"
1,CCCOC(=O)c1c(NC(=O)c2cnn3c2NC(c2ccccc2)CC3C(F)(F)F)sc2c1CCCC2 (configuration not stated),-29.2%
2,CN(CC(=O)NCCN1CCOCC1)S(=O)(=O)c1ccc(F)cc1,-13.5%
3,O=C(Cc1ccccc1Cl)N1CCOCC1,-27.3%
4,COc1cc(CC(=O)Nc2nc(-c3ccc(F)c(F)c3)cs2)cc(OC)c1OC,-77.3% (active)
5,O=C(CN1CCN(Cc2ccc(F)cc2Cl)C1=O)NCc1cccs1,-20.5%
6,O=C(CCSCc1ccccc1F)N1CCN(c2ccc(Cl)cc2)CC1,-29.1%
7,O=C(CN1CCN(c2ccc(Cl)cc2)CC1)NCc1cccs1,-26.2%
8,Cc1ccc(-n2cnc3cc(C(=O)NCCC4=CCCCC4)ccc32)cc1Cl,-19.6%
9,CCCC(=O)Nc1nnc(CC(=O)OCC)s1,69.6%
10,CCOc1ccc(N2CC(c3nc4ccccc4n3CCOc3ccc(OC)cc3)CC2=O)cc1 (configuration not stated),23.3%
11,O=C(CCC(=O)N1CC2CCCN2c2ccccc21)NCc1ccccc1Cl (configuration not stated),-6.89%
12,CN(C)c1ccc(NC(=S)N(CCc2ccccc2)C2CC(=O)N(c3c(Cl)cccc3Cl)C2=O)cc1 (configuration not stated),-21.4%
13,CCOC(=O)N1CCN(C(=O)C2CCN(S(C)(=O)=O)CC2)CC1,-16.6%
14,CCCc1ccc(-c2c(C)sc(NC(=O)c3ccnn3C)c2C#N)cc1,-97.3% (active)
15,Cc1cccc(-n2c(C)cc(/C=N\NC(=O)c3cccs3)c2C)c1,-61.8% (active)
16,CC(=O)N1CCCc2cc(S(=O)(=O)Nc3ccc(Cl)cc3F)ccc21,-24.4%
17,O=C(N/N=C/c1cccnc1)c1cc2ccccc2cc1O,-98% (active)
18,Cc1cc(C)c2oc(-c3cccc(NC(=O)c4cccc(F)c4)c3C)nc2c1,-0.821%
19,CCOC(=O)c1c(C)n(S(=O)(=O)c2ccc(C)cc2C)c2ccc(NS(=O)(=O)c3ccc(C)cc3C)cc12,37%
20,O=C(NCCc1ccccc1)C(=O)NCC(c1ccco1)S(=O)(=O)c1ccccc1 (configuration not stated),-21.8%
21,COC(=O)/C(=C1\Oc2ccc(C(C)(C)C)cc2S1)C(F)(F)F,-66.8% (active)
22,COC(=O)C1C(=O)NCC1c1ccc(OC)cc1 (configuration not stated),19.2%
23,CCOc1ccccc1C(=O)NCC(c1ccc(N(C)C)cc1)N1CCCC1 (configuration not stated),-6.83%
24,C[C@H]1Cn2cnc(C(=O)N[C@@H](Cc3c[nH]c4ccccc34)C(=O)OC(C)(C)C)c2C(=O)N1,16%
25,C=CCC(C(=O)c1ccccc1)[N+](C)(C)CC=C (configuration not stated),12.4%

row,Structure (SMILES),"activity change, negative = inhibition"
1,Cc1ccc(NC(=O)Nc2nnc(-c3ccncc3)s2)cc1,-99.3% (active)
2,CCOC(=O)c1ccc(CSc2nnc3cc(C)c4ccccc4n23)cc1,0.725%
3,CCO/C=C1\C(=O)N(c2ccc(OCC)cc2)C(=O)c2ccccc21,-9.21%
4,Cc1cc(C)c(NC(=O)CSc2nc3nccnc3c(=O)n2CCc2c[nH]c3ccccc23)c(C)c1,-19.7%
5,C=C(C)CSc1nnc(-c2ccc(C)cc2)n1N,-8.53%
6,CC1CC(C)CN(S(=O)(=O)c2cccc(C(=O)N3C(=O)c4cccc(N)c4C3=O)c2)C1 (configuration not stated),4.25%
7,CC1CCN(S(=O)(=O)c2ccc3c(c2)N(CC(=O)NCc2ccccc2Cl)C(=O)CO3)CC1,15.7%
8,NS(=O)(=O)c1ccc(N=Nc2c(O)[nH]c3ccc(Br)cc23)cc1,-60.1% (active)
9,Cc1ccc2nc(-c3ccccc3)c(CC3CCCCC3)n2c1,43.3%
10,COc1ccc(NC(=O)Nc2ccc3nsnc3c2)cc1,-62.9% (active)
11,Cc1cc(C)nc(-n2ncc3c2CC(c2ccc(C(C)C)cc2)CC3=O)n1 (configuration not stated),-22.8%
12,O=C(Nc1ccc(F)cc1F)c1cnn(-c2ccc(F)cc2)c1-n1cccc1,-4.17%
13,CN1CCN(c2oc(-c3ccc(COc4ccc(Cl)cc4)o3)nc2C#N)CC1,-31.4%
14,COC(=O)C(C)N(C#N)c1nc(C)nc(C)n1 (configuration not stated),-110% (active)
15,CCCn1c2ccccc2c2cnn(CC(=O)N(CC)c3cc(C)ccc3C)c(=O)c21,-37.8%
16,COc1ccc(C(=O)NC(=S)NNC(=O)CCc2ccccc2)cc1,-85.4% (active)
17,CCOC(=O)c1c(C)oc2ccc(N(C(=O)c3ccncc3)S(=O)(=O)c3ccc(CC)cc3)cc12,-6.14%
18,Cc1cccc(C(=O)Nc2ccc(S(=O)(=O)N3CCCCC3c3cccnc3)cc2)c1 (configuration not stated),-34.9%
19,CCC(=O)N1CCc2cc(S(=O)(=O)NCCC(=O)Nc3cccc(C)c3C)ccc21,4.12%
20,CCOc1ccc(Br)cc1S(=O)(=O)N1CCC(C(=O)O)CC1,-26.6%
21,CC1(C)OC(=O)C2=C(CC(CCc3ccccc3)OC2c2ccc(Cl)cc2)O1 (configuration not stated),7.29%
22,O=C(NCc1ccccc1)C1CCN(S(=O)(=O)c2ccc3[nH]c(=O)ccc3c2)CC1,23%
23,O=C(Nc1cccc(-c2nc3ccccc3o2)c1)c1cccc(Br)c1,-11.9%
24,O=C(Cn1nnc(-c2ccccc2)n1)NC(=O)NC1CCCC1,11.9%
25,Cc1onc(-c2ccccc2Cl)c1C(=O)N(Cc1ccc(N(C)C)cc1)C(C)C,-25.9%

row,Structure (SMILES),"activity change, negative = inhibition"
1,CCCCCCn1nnc2sc(-c3ccccc3)cc2c1=O,15.8%
2,OC(COc1ccc(CN2CCSCC2)cc1)CN1CCCCC1 (configuration not stated),0%
3,COc1ccc(NC(=O)c2ccc3oc(=O)c(S(=O)(=O)c4ccc(F)cc4)cc3c2)c(OC)c1,10.2%
4,Cc1ccc(C(=O)CSc2nc(-c3ccccc3)nc3c2CCCC3)c(C)c1,2.92%
5,Cc1ccc(CNC(=O)CCc2c(C)nn(-c3ccc(N4CCCC4)nn3)c2C)cc1,19.6%
6,Cc1cc(C)c2sc(NC(=O)c3ccc(S(=O)(=O)N4CCCC4)cc3)nc2c1,1.97%
7,CC(=O)Nc1ccc(S(=O)(=O)N2CCN(c3ccccc3)CC2)cc1,-20.6%
8,Cc1cc(C)cc(NC(c2nnc(-c3cccc(F)c3)o2)c2ccc(F)cc2Cl)c1 (configuration not stated),-0.542%
9,CC(=O)N1CCCc2ccc(NS(=O)(=O)c3ccc(F)cc3F)cc21,51.5%
10,COc1ccc(OC)c(CNC(=O)Cn2nc(C)c3c(C)n(-c4ccccc4)nc3c2=O)c1,-18.6%
11,COCCN(Cc1ccco1)C(=O)Cn1ncc2c([nH]c3ccccc32)c1=O,1.17%
12,Cc1c(Cl)c([N+](=O)[O-])nn1Cc1ccc(C(=O)N/N=C\c2cc(Cl)ccc2O)o1,-93.7% (active)
13,Cc1ccccc1CNC(=O)c1ccc(NC(=O)N2CCCCc3ccccc32)cc1,-4.65%
14,CCOC(=O)c1cc2c(=O)n3ccccc3nc2n(CC2CCCO2)c1=NC(=O)c1ccccc1F (configuration not stated),5.02%
15,CSc1nc(=O)c2c(n1C)NC(=O)CC2c1ccccc1OC(C)C (configuration not stated),-11%
16,COC(=O)c1ccc(COC(=O)CNC(=O)c2cccc(OC)c2)o1,-25.9%
17,Cc1ccc(S(=O)(=O)N(C)C)cc1NC(=O)CN1c2cccc3cccc(c23)S1(=O)=O,-17.7%
18,CCn1c(NCCc2ccc(OC)c(OC)c2)nc2c1c(=O)n(C)c(=O)n2C,-71.3% (active)
19,COc1cccc(N2CC(NC(=O)/C=C\c3ccccc3)CC2=O)c1 (configuration not stated),81.9%
20,CCOc1ccc(S(=O)(=O)NCCSc2ccccc2)cc1,43.7%
21,CC(C)Oc1ccc(CNC(=O)C2CCN(c3nc4ccccc4n(C)c3=O)CC2)cc1,3.39%
22,O=C(NCc1ccncc1)c1cccc(NS(=O)(=O)c2ccc(F)c(F)c2)c1,-101% (active)
23,CN(CC(=O)O)S(=O)(=O)c1ccc2oc3ccccc3c2c1,-8.55%
24,Cc1nc(SCC(=O)NC2CCCCC2C)c(C#N)c(C)c1C (configuration not stated),-103% (active)
25,CCOc1ccc(CNC(=O)c2cc(-c3ccc(Cl)s3)nc3ccccc23)cc1,1.58%

row,Structure (SMILES),"activity change, negative = inhibition"
1,CCOc1ccc(-c2cc3nc(C4CCN(C(=O)OC(C)(C)C)CC4)c(C(=O)Nc4ccc(C(=O)OC)cc4)cn3n2)cc1,24.4%
2,COc1ccccc1CN1CCC(CNC(=O)c2cnn(-c3cccc(Cl)c3)c2C2CCN(C(=O)OC(C)(C)C)CC2)CC1,-108% (active)
3,O=C(CN1CCSc2ccccc21)N1CCN(c2ccccc2)CC1,-1.62%
4,Cc1ccc(NC(=O)c2ccc3[nH]c(C)cc(=O)c3c2)c(C)c1,-8.34%
5,CCCCCn1c(CCCNC(=O)c2ccccc2OC)nc2ccccc21,-34.7%
6,CN1C(=O)/C(=C/C=C2\SCCN2C)OC1=S,143%
7,COc1ccc(Cn2c(C(=O)O)c(CNCc3cccc(OC)c3)c3ccc(C)cc32)cc1,-106% (active)
8,COc1ccc(-c2cn3nc(N4CCCC(C(=O)NCCCOC(C)C)C4)sc3n2)cc1 (configuration not stated),0%
9,CCCS(=O)(=O)N1CCN=C1SCc1cccc(F)c1,-70.6% (active)
10,CC1CCN(c2ccc([N+](=O)[O-])c(SCCO)c2)CC1,-72.7% (active)
11,COc1ccccc1CNC(=O)CCn1c(=O)c2ccccc2n(CC(=O)Nc2ccc(Br)cc2F)c1=O,-12.3%
12,CC(C)c1ccc(NS(=O)(=O)c2ccc3[nH]cc(C(=O)NC4CCCC4)c(=O)c3c2)cc1,9.04%
13,COc1cc(NC(=O)Cn2c(=O)n(Cc3ccco3)c(=O)c3oc4ccccc4c32)cc(OC)c1,-18.5%
14,COc1ccc(CCNc2nc3c(-c4cccc(F)c4)nnn3c3ccccc23)cc1OC,30.2%
15,CC(=O)c1ccc(NC(=O)C2CCN(S(=O)(=O)c3c(C)noc3/C=C/c3ccc(C)cc3)CC2)cc1,8.22%
16,Cc1cc2nn(-c3ccc(Cl)cc3)nc2cc1NC(=O)C(C)C,-64.3% (active)
17,COc1ccccc1C(=O)NCCC(=O)N(C)Cc1cccnc1,0%
18,CCCn1c(NCc2ccccc2F)nc2ccccc21,49.2%
19,O=C(C1CC(=O)N(c2ccc(Br)cc2)C1)N1CCCC1 (configuration not stated),-23.4%
20,COc1ccc2c(c1)C(C)=CC(C)(C)N2C(=O)Nc1ccccc1,-99.4% (active)
21,CCOC(=O)c1ccc(N2C(=O)c3[nH]nc(-c4ccccc4)c3C2c2ccc(C(C)C)cc2)cc1 (configuration not stated),-27.7%
22,OCCC1CN(Cc2ccc3nsnc3c2)CCN1C1CCCCC1 (configuration not stated),11.1%
